Assay results: PubChem BioAssay
Unmarked numbers belong to inactive results. The source made the active and inactive calls.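 The calls were made as follows: active = inhibition above the hit cutoff set in the earlier primary screen (cut at about 27% in these data); inactive = the rest.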

Molecular target: Protein phosphatase methylesterase 1 (Homo sapiens) (UniProt Q9Y570)
Assay: PME-1 inhibitor activity retest, confirmation, biochemical, fluorescence polarization, FP-Rh probe, triplicate (AID 2171);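 also: 0% = enzyme with DMSO and 100% = wells lacking PME-1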
Conditions: recombinant PME-1, FP-Rh probe fluorescence polarization; at 5.9 µM; active compounds read high

Protein phosphatase methylesterase 1 (Homo sapiens), sequence (Q9Y570 whole entry, looked up): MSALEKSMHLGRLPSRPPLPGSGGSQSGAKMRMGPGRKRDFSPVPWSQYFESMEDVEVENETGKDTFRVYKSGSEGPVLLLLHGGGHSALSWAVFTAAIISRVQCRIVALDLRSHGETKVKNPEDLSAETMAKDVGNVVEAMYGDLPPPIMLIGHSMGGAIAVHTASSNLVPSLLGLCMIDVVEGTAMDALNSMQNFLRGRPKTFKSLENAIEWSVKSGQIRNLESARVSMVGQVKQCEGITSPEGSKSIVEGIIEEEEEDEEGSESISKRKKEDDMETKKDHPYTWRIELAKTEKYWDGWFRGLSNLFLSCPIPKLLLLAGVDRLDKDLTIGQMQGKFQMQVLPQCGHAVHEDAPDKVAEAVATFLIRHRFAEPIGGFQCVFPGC

Structure (SMILES) | inhibition
N#Cc1c(N)nc2c3c(sc(=N)c2c1N)NC(=O)CC3c1c(F)cccc1Cl (stereo not given) | 38.2% (active)
CCCn1c(CCC(=O)Nc2ccccc2Cc2ccccc2)nc2cc(S(=O)(=O)N3CCOCC3)ccc21 | 45.4% (active)
Cn1c2ccccc2c2cc(/C=N/NC(=O)c3ccc(O)cc3O)ccc21 | 23%
COc1ccc(OCCn2cc(/C=N/NC(=O)c3ccncc3)c3ccccc32)cc1 | -21.9%
Fc1ccc2nc(Nc3nc4cc5c(cc4s3)OCO5)sc2c1 | 2.53%
O=C(Nc1ccc(N2CCOCC2)cc1)Nc1ccc(Cl)c(Cl)c1 | 21.4%
O=S(=O)(c1cccs1)N1CN(Cc2ccco2)c2nc3ccccc3nc21 | 13.4%
Cc1c(Cl)cccc1Nc1nc(N)nc(CSc2nc3ccccc3s2)n1 | 25.1%
CCN(CC)S(=O)(=O)c1ccc(C)c(NC(=O)COC(=O)c2ccc(C)c(S(=O)(=O)N3CCOCC3)c2)c1 | 49.7% (active)
O=c1[nH]n2c(=O)c3c([nH]c2c1N=Nc1cccc(Cl)c1)CCCC3 | 61.8% (active)
Cc1cc(-c2nnc(SCC(=O)Nc3nc(-c4ccc(Cl)cc4)cs3)o2)no1 | -22.5%
Oc1nc(Nc2cccc(Cl)c2)sc1/C=C1\C=Nc2ccccc21 | 26.6% (active)
Oc1ccc(Nc2nc3ccccc3nc2Nc2ccc(O)cc2)cc1 | -0.74%
CCC(=Nc1ccc(N)cc1)C1=C(O)C(C(=O)OC)C(C)(C)CC1=O (stereo not given) | 2.34%
CCOc1cccc(CNc2ccc(O)cc2)c1OCc1ccccc1Cl | 6.79%
CCOC(=O)Cc1csc(NC(=O)c2sc3nc4ccc(C)cc4cc3c2N)n1 | 21%
C/C(=N\Nc1cccc([N+](=O)[O-])c1)c1ccccc1O | 39.4% (active)
Cc1cc(N(C)C)ccc1N=Nc1ccc2ncccc2c1 | 42.3% (active)
CCCn1nc([N+](=O)[O-])c(C(C#N)c2nc3ccccc3o2)c(Cl)c1=O (stereo not given) | 36.5% (active)
O=C(Nc1ccc2[nH]c(=S)sc2c1)Nc1ccccc1F | 67.4% (active)

Structure (SMILES) | inhibition
CC(C)=CCc1cc(-c2oc3cc(O)cc(O)c3c(=O)c2O)ccc1O | 36.8% (active)
CCc1ccc2nc3sc(C(=O)Nc4nnc(CC)s4)c(N)c3cc2c1 | 57.6% (active)
O=C(O)c1ccccc1N/N=C/c1cc(Br)cc(Br)c1O | 43.7% (active)
COc1ccc(NC(=O)c2c[nH]n3c(=O)cc(C4CCN(C(=O)OC(C)(C)C)CC4)nc23)cc1Cl | 25.1%
CC(C)(C)n1nnnc1C(c1cccs1)N(Cc1cccnc1)Cc1ccco1 (stereo not given) | 15.8%
COCCN=c1scc(-c2cc(OC)c(OC)c(OC)c2)n1/N=C/c1c(C)[nH]c2ccccc12 | 18.7%
CC1CCCCN1S(=O)(=O)c1ccc(C(=O)Nc2ccccc2-c2nc3ccccc3[nH]2)cc1 (stereo not given) | 8.87%
CCc1cc(/C(Cc2ccc3ccccc3n2)=N\O)c(O)cc1O | 30.8% (active)
Oc1ccc(/C=N/Nc2ccnc3cc(Cl)ccc23)cc1O | 5.4%
Cc1ccccc1OCC(=O)NC(=S)Nc1cccc2cc(O)ccc12 | 20.7%
O=C(COC(=O)/C=C/c1cccs1)Nc1nc(-c2cccc(Br)c2)cs1 | 14.9%
CCC1Sc2ccc(S(=O)(=O)CCC(=O)Nc3ccc(OC(F)(F)F)cc3)cc2NC1=O (stereo not given) | 17.3%
Cc1cccc2cc(C#N)c(SCC#N)nc12 | 3.95%
O=C(COC(=O)c1cccc2c1C(=O)c1ccccc1C2=O)NC1CCCCC1 | 56.5% (active)
Nc1c(N=Nc2ccccc2F)c(=O)[nH]n1-c1ccccc1 | 30.1% (active)
c1ccc2c(c1)OCCc1c-2[nH]c2ccccc12 | 21.9%
O=C(N/N=C/c1cc(Cl)c(O)c(Cl)c1)c1cc2c(ccc3ccccc32)o1 | 38.5% (active)
CC(C)(C)c1cc(C(=O)N/N=C/c2ccc(-c3ccccc3[N+](=O)[O-])o2)n[nH]1 | 1.81%
COc1cc(/C=N/NC(=S)Nc2cccc(S(=O)(=O)N(C)C)c2)ccc1O | 14.1%
Cc1cccc2c(N=Nc3ccc(S(=O)(=O)Nc4cccc(Cl)c4)cc3[N+](=O)[O-])c(O)[nH]c12 | -12.3%
